Screening results: PubChem BioAssay, National Center for Advancing Translational Sciences (NCATS)
Tb PFK inh-1 = qHTS Assay to Find Inhibitors of T. brucei phosphofructokinase; ATP-dependent 6-phosphofructokinase (Trypanosoma brucei brucei), O15648; T. brucei PFK, ADP-Glo luminescence; Potency, µM (titrated, usually from 57.5 µM), without a hit: at the top dose activity, negative = inhibition, actives largely listed as inhibitors; 330,000 tested, 0.17% active; AID 485367, 2010;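 further: 0% = uninhibited 1x PFK enzyme wells and -100% = no-enzyme wells; nearly all actives have a fitted effect of over 60% in size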
Target sequence (O15648 whole entry, looked up): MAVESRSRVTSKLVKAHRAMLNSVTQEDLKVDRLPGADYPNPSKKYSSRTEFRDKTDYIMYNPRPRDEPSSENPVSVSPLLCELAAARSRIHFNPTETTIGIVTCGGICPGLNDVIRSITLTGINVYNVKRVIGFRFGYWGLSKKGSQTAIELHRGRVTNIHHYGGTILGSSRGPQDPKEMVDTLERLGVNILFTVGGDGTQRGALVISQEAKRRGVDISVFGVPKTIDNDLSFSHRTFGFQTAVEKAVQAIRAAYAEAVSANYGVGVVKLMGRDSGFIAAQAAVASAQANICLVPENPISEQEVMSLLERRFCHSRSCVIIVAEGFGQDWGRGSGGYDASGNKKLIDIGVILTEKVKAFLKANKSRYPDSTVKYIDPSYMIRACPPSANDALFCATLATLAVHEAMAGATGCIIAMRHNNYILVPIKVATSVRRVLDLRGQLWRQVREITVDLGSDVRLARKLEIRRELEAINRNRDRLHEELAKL
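PFK 1.25 nM, F6P 0.5 mM, ATP 0.1 mM, 0.1 M TEA pH 8.0, 5 mM MgCl2, 0.01% Tween20, 0.1% BSA; 45 min RT. ADP-Glo readout. qHTS titration up to 57 uM; curves fitted, compounds curve-classed.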
BRCA1 expr up = qHTS Assay to Identify Small Molecule Activators of BRCA1 Expression | AID 624202, 2012 | 380,000 tested, 1.1% active | Potency, µM (series often up to 46.1 µM), for inactives: at the top dose activation, hits mostly activators | MCF7-BRCA1-FFLuc reporter, luminescence, 48 h; response scale: scaled: vehicle 0%, 10 µM genistein 100%; further: nearly all actives have a fitted effect of over 80% in size
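48 h compound treatment of MCF7-BRCA1-FFLuc cells (phenol-red free MEM, 37 °C), then 15 min with luciferase substrate and luminescence imaging.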
VDR inh = Inhibitors of the vitamin D receptor (VDR): qHTS; Potency, µM, for inactives: max response, negative = inhibition, actives largely listed as inhibitors; 400,000 tested, 0.93% active; Vitamin D3 receptor (Homo sapiens), P11473; VDR-SRC2-3 peptide fluorescence polarization, 2 h; further: on the % scale 0 is the no-effect control and ±100 the full control effect
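FP read-out; VDR + SRC2-3 coactivator peptide; 23 nl compound by pintool; 2 h RT incubation; reagents held at 4 deg C, protected from light.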
PLK1 PBD block = qHTS for Inhibitors of PLK1-PDB (polo-like kinase 1 - polo-box domain): Primary Screen. Plk1 PBD binding of FITC phosphopeptide, fluorescence polarization. Potency, µM, without a hit: max response, negative = inhibition, most hits filed as inhibitors. 360,000 tested, 2.8% active; further: series mostly up to about 57 µM; on the % scale 0 is the no-effect control and ±100 the full control effect; nearly all actives have a fitted effect of over 65% in size
TbPFK ATP = Tb PFK orthogonal confirmatory assay using ATP depletion (Kinase-Glo Plus) as an alternative measure of Tb PFK activity: Hit Validation | shares compounds with Tb PFK inh-1 | Tb PFK enzyme, ATP depletion, Kinase-Glo Plus luminescence | Potency, µM (titrated, usually from 57.5 µM), inactives show at the highest dose inhibition | 1,100 tested, 47% active; calls by dose curve; further: nearly all actives have a fitted effect of over 60% in size
Tb PFK inh-2 = Inhibitors of T. brucei phosphofructokinase: Hit Validation; 1,100 tested, 41% active; shares compounds with Tb PFK inh-1; AID 504637, 2011; Potency, µM (titrated, usually from 57.5 µM), for the others: top-dose activity change, negative = inhibition, actives largely listed as inhibitors; purified T. brucei PFK, ADP-Glo luminescence, 45 min;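 further: plate controls were full PFK enzyme control for no effect and no enzyme control for full effect; nearly all actives have a fitted effect of over 60% in size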
Starred values were filed as active, the others as inactive; ? = inconclusive; nt = no result given. The list is not random: actives were taken first. Their share in the collection is about 3.9%. Unless noted, the call rests on the fitted dose curve; in most records, active means well fitted curve in the direction sought with a large enough effect; inconclusive means small, poorly fitted or top-dose-only effect, or another doubt; inactive means no such curve, though single readings can be large; an effect the other way counts as inactive or inconclusive. Potency means the concentration at half of the fitted maximal effect.

SMILES	Tb PFK inh-1	BRCA1 expr up	VDR inh	PLK1 PBD block	TbPFK ATP	Tb PFK inh-2
CSc1ccc(C(c2c(C)[nH][nH]c2=O)c2c(C)[nH][nH]c2=O)cc1	15µM*	1%	-28%	?	?	?
S=c1[nH]nc(-c2cccnc2)n1/N=C/C=C/c1ccco1	30µM*	1%	-9%	-3%	6µM*	?
O=C1NC(=O)N(c2ccccc2)C(=O)/C1=C/c1ccc(Sc2ccccc2)o1	19%	-35%	?	?	nt	nt
COc1ccc2c(CC(=O)OCC(=O)Nc3cccc(C)c3)coc2c1	?	3%	-19%	-4%	?	?
NS(=O)(=O)c1ccc(NC(=O)CSc2ccccc2)cc1	15µM*	49%	-3%	0%	24µM*	30µM*
CCC(=O)Nc1ccc(Cl)c(Cl)c1	nt	-11%	-4%	-9%	nt	nt
Fc1ccc(NCc2cccnc2)cc1F	24µM*	-4%	-3%	-21%	13µM*	27µM*
NS(=O)(=O)c1ccc(NC(=O)COc2ccc(Cl)cc2)cc1	1.9µM*	4%	-9%	-10%	1.1µM*	?
Cc1ccc(-c2ccc(/C=N/N=C3/NC(=O)C(CC(=O)O)S3)o2)c([N+](=O)[O-])c1 (centres undefined)	?	8%	?	-16%	-34%	?
COC[C@]12CN(C=O)C3C4C(OC)C1[C@@]3(C1CC3(O)C(OC)C(O)C4(OC(C)=O)C1C3OC(=O)c1ccccc1)[C@@H](OC)CC2O (some centres undefined)	nt	nt	-6%	nt	nt	nt
O=C(Nc1cc(C(F)(F)F)cc(C(F)(F)F)c1)c1cccn(Cc2ccccc2Cl)c1=O	nt	7%	14%	nt	nt	nt
CCCCCCCCC(=O)NCc1ccc(O)c(OC)c1	3%	20%	-15%	-11%	nt	nt
O=C(OCc1cccc([N+](=O)[O-])c1)c1ccc[nH]c1=O	7.6µM*	-1%	6%	-11%	8.5µM*	6.7µM*
C=CCc1c(C)nc(C)nc1N/N=C/c1ccc(N(C)C)cc1	-8%	-81%	0%	?	nt	nt
O=C(Cc1ccc(Br)cc1)N1CCN(Cc2ccccc2)CC1	5%	26%	?	-10%	nt	nt
CCN(CC)c1ccc(NC2=C(Cl)C(=O)c3ccccc3C2=O)cc1	?	-85%	-26%	-9%	8%	-9%
CC(CS(=O)(=O)c1ccc2c(c1)NC(=O)CS2)C(=O)NCc1ccccc1Cl (centres undefined)	13µM*	5%	6%	?	1.7µM*	1.9µM*
NS(=O)(=O)c1cc(C(=O)OCC(=O)Nc2ccc3[nH]c(=O)[nH]c3c2)ccc1Cl	?	9%	-16%	4%	nt	nt
CCOc1ccc(CN(CCc2ccc3c(c2)OCO3)Cc2cccc(C)c2)cc1	nt	nt	-5%	nt	nt	nt
c1ccc(OCCN2C3=NCCN3c3ccccc32)cc1	21µM*	-9%	5%	-3%	24µM*	?
COCCN(C(=O)CCl)c1c(C)cccc1C	nt	nt	9%	nt	nt	nt
CC(NC(=O)C1CCN(C(=O)c2cccs2)CC1)c1ccc(S(N)(=O)=O)cc1 (centres undefined)	?	2%	-22%	-11%	-32%	?
CCCCC(=O)Nc1ccc(F)c(Cl)c1	?	4%	-4%	-1%	?	-12%
C=CCN1C(=O)/C(=C/c2ccc(N3CCOCC3)o2)C(=O)NC1=S	0%	-6%	-5%	78%	nt	nt
O=[N+]([O-])c1ccc(O[C@@H]2O[C@H](CO)[C@@H](O)[C@H](O)[C@H]2F)c([N+](=O)[O-])c1	nt	nt	2%	nt	nt	nt
SMILES	Tb PFK inh-1	BRCA1 expr up	VDR inh	PLK1 PBD block	TbPFK ATP	Tb PFK inh-2
Clc1cccc(CN2C3=NCCCN3c3ccccc32)c1	?	-22%	-4%	1%	?	?
CC(C)OCCCNC(=S)Nc1ccc(S(N)(=O)=O)cc1	27µM*	2%	?	6µM*	6.7µM*	13µM*
COc1cc(C2/C(=C(/O)c3ccc(F)cc3)C(=O)C(=O)N2CCCC(=O)O)ccc1O (centres undefined)	?	11%	-12%	-6%	12µM*	21µM*
COc1ccc(Cl)cc1C(=O)NNC(=O)COC(=O)CCN=C1NS(=O)(=O)c2ccccc21	?	-6%	-19%	-1%	-28%	?
C=C1[C@@H](C)[C@H]2[C@H](Cc3ccccc3)NC(=O)[C@]23[C@H](OC(C)=O)/C=C/[C@](C)(O)C(=O)[C@@H](C)C/C=C/[C@H]3[C@@H]1O	nt	nt	-22%	nt	nt	nt
Cn1nnc2cc(NC(=O)Nc3cccc(Cl)c3)ccc21	5%	?	-4%	4%	nt	nt
CCOC(=O)c1c(-c2ccco2)csc1NC(=O)COC(=O)c1cnccn1	6.7µM*	-15%	-9%	-19%	24µM*	-27%
O=[N+]([O-])c1ccc(NC(=S)NCc2ccc(F)cc2)cc1	?	-82%	13%	-30%	19µM*	?
O=C(/C=C/c1ccc(Cl)cc1)N[C@@]12CCC(=O)[C@@H]3Oc4c(O)ccc5c4[C@@]31CCN(CC1CC1)C2C5	nt	nt	1%	nt	nt	nt
COc1cc2c3cc1Oc1cc(ccc1O)C[C@@H]1c4c(cc(OC)c(O)c4Oc4cccc(c4)C[C@H]3N(C)CC2)CC[N+]1(C)C	nt	nt	1%	nt	nt	nt
Cc1cc(NS(=O)(=O)c2ccc(NC(=O)Cc3ccc([N+](=O)[O-])cc3)cc2)nc(C)n1	8.5µM*	2%	17%	-1%	3.8µM*	6µM*
O=C(c1cccs1)N1CCC(C(=O)O)(c2ccccc2)CC1	nt	27%	nt	3%	nt	nt
[N-]=[N+]=CC(=O)OCC(N)C(=O)O (centres undefined)	nt	nt	6%	nt	nt	nt
CCN1CCN(C(=S)c2ccc(O)cc2)CC1	13µM*	5%	79µM*	4.7µM*	6.7µM*	24µM*
NC(=O)c1cc([N+](=O)[O-])cc([N+](=O)[O-])c1	nt	6%	-4%	-16%	nt	nt
CN[C@@H]1C[C@@]2(C)O[C@@H]([C@@H]1OC)n1c3ccccc3c3c4c(c5c6ccccc6n2c5c31)C(=O)NC4	nt	nt	-1%	nt	nt	nt
C[C@H](NC(N)=O)C(=O)Nc1ccc(N2CCOCC2)c(S(=O)(=O)Nc2ccc(Cl)cc2)c1	?	0%	?	2.7µM*	4.3µM*	11µM*
COc1ccc(CC(=O)OCC(=O)NC2CC2)cc1	24µM*	2%	-5%	-13%	?	-7%
NCCc1ccc(O)c(O)c1	?	0%	-1%	-11%	?	-20%
O=C(O)CCc1nn2cc(-c3ccccc3)nc2[nH]c1=O	?	-6%	-12%	0%	-3%	10%
COc1ccc(C[C@H]2c3cc(OC)c(OC)cc3CCN2C)cc1OC	nt	nt	0%	nt	nt	nt
Cc1cccc(NC(=O)COC(=O)c2cc(C)n(C3CC3)c2C)c1	2%	10%	-7%	-8%	nt	nt
